From PMC7862700, “An all-to-all approach to the identification of sequence-specific readers for epigenetic DNA modifications on cytosine”

Tests used:
Test in all cases: DAPPL (digital affinity profiling via proximity ligation, sequencing); 10 mM Tris-HCl pH 7.5, 50 mM NaCl, 1 mM DTT, 4% glycerol, room temperature, 30 min; GST-TFs on glutathione beads, 16-mer random dsDNA library, 0.1% formaldehyde crosslink after washing; high values mean tight binding
FEV = biological target: T1, FEV (Homo sapiens, UniProt Q99581 1-238); conditions: protein: recombinant; tags: N-terminal GST; dsDNA, one strand shown
T1 sequence: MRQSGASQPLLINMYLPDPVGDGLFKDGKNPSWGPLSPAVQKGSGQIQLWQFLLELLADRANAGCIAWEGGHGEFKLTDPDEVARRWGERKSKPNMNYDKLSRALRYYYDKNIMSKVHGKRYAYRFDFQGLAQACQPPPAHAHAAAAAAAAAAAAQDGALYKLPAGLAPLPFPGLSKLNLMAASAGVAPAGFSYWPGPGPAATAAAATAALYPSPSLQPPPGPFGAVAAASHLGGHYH
How it was run: (§1)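 In yeast, human transcription factors were expressed with a GST fusion, then pulled down on glutathione beads and given DNA barcodes. Pooled with a tag-only sample, they were exposed to 200 nmole of a 16-mer random double-stranded DNA library (Tris/NaCl/DTT/glycerol buffer, room temperature, 30 min), washed, crosslinked with 0.1% formaldehyde, proximity-ligated using BsaI/T4 ligase for 1 h at 37 °C, PCR-amplified and read on an Illumina NextSeq500. Each hexamer's frequency of reads for a factor, divided by the matching frequency for the tag-only sample, gives the binding signal.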

ETV5 = ETV5 (Homo sapiens, UniProt P41161 1-510); conditions: protein: recombinant; tags: N-terminal GST; dsDNA, one strand shown
How it was run: as §1

HSF1 = HSF1 (Homo sapiens, UniProt Q00613 1-529); conditions: protein: recombinant; tags: N-terminal GST; chain copies: 3; dsDNA, one strand shown
How it was run: as §1

SPIC = biological target: T2, SPIC (Homo sapiens, UniProt Q8N5J4 1-248); conditions: protein: recombinant; tags: N-terminal GST; dsDNA, one strand shown
T2 sequence: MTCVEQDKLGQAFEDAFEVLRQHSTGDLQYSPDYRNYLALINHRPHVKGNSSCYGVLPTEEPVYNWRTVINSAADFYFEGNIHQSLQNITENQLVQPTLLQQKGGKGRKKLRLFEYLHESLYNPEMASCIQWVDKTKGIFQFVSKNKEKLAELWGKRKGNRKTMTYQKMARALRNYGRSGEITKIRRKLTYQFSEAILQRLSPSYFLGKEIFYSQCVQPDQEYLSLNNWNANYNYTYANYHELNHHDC
How it was run: as §1

ELF4 = ELF4 (Homo sapiens, UniProt Q99607 1-663); conditions: protein: recombinant; tags: N-terminal GST; dsDNA, one strand shown
How it was run: as §1

ELK4 = biological target: T3, ELK4 (Homo sapiens, UniProt P28324-2 1-405); conditions: protein: recombinant; tags: N-terminal GST; dsDNA, one strand shown
T3 sequence: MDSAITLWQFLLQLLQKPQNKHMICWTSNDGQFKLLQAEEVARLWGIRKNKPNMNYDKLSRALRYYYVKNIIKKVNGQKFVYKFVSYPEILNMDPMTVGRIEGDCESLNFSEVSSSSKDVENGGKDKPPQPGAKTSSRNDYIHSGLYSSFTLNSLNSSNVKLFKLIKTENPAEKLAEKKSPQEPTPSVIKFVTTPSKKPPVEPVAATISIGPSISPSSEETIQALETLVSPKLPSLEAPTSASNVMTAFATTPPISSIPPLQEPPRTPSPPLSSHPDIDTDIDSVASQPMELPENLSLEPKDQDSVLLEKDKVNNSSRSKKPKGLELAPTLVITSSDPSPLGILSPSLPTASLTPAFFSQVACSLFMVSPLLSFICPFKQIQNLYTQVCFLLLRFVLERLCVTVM
How it was run: as §1

ETV2 = biological target: T4, ETV2 (Homo sapiens, UniProt O00321 1-342); conditions: protein: recombinant; tags: N-terminal GST; dsDNA, one strand shown
T4 sequence: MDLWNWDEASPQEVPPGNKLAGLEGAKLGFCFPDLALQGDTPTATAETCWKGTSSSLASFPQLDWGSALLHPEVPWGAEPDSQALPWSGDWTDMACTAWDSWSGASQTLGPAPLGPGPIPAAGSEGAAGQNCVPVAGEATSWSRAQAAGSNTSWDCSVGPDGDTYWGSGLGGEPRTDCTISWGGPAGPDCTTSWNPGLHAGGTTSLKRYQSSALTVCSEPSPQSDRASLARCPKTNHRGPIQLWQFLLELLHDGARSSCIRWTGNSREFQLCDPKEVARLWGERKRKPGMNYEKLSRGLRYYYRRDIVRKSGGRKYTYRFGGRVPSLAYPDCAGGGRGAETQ
How it was run: as §1

ELF3 = biological target: T5, ELF3 (Homo sapiens, UniProt P78545 1-371); conditions: protein: recombinant; tags: N-terminal GST; dsDNA, one strand shown
T5 sequence: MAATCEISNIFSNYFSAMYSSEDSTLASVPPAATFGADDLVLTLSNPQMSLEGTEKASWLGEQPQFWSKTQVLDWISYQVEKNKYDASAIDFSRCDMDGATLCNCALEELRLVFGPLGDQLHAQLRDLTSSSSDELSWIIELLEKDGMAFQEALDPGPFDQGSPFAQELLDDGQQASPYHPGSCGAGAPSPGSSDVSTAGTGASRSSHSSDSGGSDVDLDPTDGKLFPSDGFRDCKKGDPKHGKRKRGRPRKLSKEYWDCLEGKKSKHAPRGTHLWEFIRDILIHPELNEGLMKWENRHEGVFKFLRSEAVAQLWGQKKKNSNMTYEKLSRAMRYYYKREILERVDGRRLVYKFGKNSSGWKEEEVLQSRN
How it was run: as §1

CRX = CRX (Homo sapiens, UniProt O43186 1-299); conditions: protein: recombinant; tags: N-terminal GST; dsDNA, one strand shown
How it was run: as §1

ETV1 = ETV1 (Homo sapiens, UniProt P50549 1-477); conditions: protein: recombinant; tags: N-terminal GST; dsDNA, one strand shown
How it was run: as §1

ERF = biological target: T6, ERF (Homo sapiens, UniProt P50548 1-548); conditions: protein: recombinant; tags: N-terminal GST; dsDNA, one strand shown
T6 sequence: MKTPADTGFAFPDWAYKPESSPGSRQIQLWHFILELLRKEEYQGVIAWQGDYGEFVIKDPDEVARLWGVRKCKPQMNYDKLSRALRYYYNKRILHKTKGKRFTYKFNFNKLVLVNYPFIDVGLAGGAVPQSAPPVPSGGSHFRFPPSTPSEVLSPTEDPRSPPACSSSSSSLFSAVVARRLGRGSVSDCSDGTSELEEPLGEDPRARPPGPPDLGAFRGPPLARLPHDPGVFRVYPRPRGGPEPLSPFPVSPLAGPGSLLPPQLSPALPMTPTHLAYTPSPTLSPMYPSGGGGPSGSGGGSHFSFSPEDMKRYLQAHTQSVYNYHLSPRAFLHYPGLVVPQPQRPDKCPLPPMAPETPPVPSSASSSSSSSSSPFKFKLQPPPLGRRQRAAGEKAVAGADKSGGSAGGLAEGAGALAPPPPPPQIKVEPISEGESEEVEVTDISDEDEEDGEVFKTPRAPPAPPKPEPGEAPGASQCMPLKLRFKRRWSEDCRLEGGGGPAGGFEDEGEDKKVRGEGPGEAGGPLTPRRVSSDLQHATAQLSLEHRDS
How it was run: as §1

ETV3L = biological target: T7, ETV3L (Homo sapiens, UniProt Q6ZN32 1-361); conditions: protein: recombinant; tags: N-terminal GST; dsDNA, one strand shown
T7 sequence: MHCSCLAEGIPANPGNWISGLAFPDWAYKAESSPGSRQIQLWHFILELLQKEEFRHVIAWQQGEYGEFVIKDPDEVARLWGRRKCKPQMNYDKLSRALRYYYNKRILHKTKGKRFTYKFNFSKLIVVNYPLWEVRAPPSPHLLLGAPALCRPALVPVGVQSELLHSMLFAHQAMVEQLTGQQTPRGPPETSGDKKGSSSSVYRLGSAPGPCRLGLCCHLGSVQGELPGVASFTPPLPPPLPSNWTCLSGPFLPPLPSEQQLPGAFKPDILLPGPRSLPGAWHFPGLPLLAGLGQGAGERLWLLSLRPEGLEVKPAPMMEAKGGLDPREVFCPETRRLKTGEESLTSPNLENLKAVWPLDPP
How it was run: as §1

ETS2 = biological target: T8, ETS2 (Homo sapiens, UniProt P15036 1-469); conditions: protein: recombinant; tags: N-terminal GST; dsDNA, one strand shown
T8 sequence: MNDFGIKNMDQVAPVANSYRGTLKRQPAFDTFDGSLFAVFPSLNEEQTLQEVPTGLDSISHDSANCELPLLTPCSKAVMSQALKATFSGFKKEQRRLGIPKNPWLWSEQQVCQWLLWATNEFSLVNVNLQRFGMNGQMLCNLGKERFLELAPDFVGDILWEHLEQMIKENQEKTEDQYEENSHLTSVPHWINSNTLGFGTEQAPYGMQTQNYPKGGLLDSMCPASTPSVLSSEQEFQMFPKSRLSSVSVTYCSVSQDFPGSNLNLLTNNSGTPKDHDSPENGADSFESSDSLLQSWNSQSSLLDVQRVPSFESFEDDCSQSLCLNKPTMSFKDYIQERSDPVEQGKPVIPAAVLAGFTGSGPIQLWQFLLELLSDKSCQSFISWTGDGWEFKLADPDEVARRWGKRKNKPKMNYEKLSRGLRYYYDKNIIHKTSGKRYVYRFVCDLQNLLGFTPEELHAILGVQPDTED
How it was run: as §1

SPDEF = biological target: T9, SPDEF (Homo sapiens, UniProt O95238 1-335); conditions: protein: recombinant; tags: N-terminal GST; dsDNA, one strand shown
T9 sequence: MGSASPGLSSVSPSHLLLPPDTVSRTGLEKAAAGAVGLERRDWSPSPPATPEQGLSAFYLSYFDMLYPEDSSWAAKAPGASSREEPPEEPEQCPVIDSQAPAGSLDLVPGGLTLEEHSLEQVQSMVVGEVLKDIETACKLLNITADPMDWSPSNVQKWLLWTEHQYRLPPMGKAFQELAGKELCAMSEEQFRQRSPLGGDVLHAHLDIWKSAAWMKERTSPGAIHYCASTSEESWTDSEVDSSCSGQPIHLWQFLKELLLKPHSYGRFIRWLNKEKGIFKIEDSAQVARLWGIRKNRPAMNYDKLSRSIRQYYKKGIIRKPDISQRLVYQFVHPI
How it was run: as §1

ETV7 = biological target: T10, ETV7 (Homo sapiens, UniProt Q9Y603 1-341); conditions: protein: recombinant; tags: N-terminal GST; dsDNA, one strand shown
T10 sequence: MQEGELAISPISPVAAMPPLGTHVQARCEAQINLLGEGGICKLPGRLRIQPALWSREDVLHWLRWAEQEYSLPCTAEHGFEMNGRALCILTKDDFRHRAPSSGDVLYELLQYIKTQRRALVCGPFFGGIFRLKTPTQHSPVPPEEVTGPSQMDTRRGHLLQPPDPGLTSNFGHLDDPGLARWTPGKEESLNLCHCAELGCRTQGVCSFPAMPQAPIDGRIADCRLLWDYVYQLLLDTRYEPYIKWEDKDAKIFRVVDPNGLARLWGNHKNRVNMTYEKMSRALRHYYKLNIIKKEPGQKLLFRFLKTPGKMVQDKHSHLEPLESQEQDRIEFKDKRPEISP
How it was run: as §1

ELF5 = biological target: T11, ELF5 (Homo sapiens, UniProt Q9UKW6-2 1-255); conditions: protein: recombinant; tags: N-terminal GST; dsDNA, one strand shown
T11 sequence: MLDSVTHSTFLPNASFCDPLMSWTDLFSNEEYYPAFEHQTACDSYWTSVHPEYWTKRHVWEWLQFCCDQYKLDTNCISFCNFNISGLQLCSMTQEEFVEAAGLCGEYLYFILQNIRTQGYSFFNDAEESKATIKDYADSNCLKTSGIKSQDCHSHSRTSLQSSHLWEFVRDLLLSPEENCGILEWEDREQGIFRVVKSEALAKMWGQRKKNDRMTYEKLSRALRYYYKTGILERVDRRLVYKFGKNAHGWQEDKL
How it was run: as §1

ETV3 = biological target: T12, ETV3 (Homo sapiens, UniProt P41162-2 1-143); conditions: protein: recombinant; tags: N-terminal GST; dsDNA, one strand shown
T12 sequence: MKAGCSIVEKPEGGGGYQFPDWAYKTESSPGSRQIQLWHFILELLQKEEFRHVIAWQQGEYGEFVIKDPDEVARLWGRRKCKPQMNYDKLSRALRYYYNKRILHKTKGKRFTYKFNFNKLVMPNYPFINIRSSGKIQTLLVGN
How it was run: as §1

ETV6 = ETV6 (Homo sapiens, UniProt P41212 1-452); conditions: protein: recombinant; tags: N-terminal GST; dsDNA, one strand shown
How it was run: as §1

Sequence of ETV6 (P41212 whole entry): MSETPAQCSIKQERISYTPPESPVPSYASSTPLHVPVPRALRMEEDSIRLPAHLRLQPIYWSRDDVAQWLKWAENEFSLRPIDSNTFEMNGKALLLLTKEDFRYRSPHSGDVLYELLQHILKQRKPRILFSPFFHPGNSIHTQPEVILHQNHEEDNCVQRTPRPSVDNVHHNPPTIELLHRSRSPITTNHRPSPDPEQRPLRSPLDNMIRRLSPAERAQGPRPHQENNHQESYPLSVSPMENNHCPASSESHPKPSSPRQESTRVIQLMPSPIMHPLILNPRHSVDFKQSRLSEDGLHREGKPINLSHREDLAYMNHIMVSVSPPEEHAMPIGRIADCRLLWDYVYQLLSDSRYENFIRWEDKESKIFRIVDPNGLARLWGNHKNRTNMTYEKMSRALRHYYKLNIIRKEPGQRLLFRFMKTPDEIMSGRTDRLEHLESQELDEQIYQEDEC
Sequence of ETV1 (P50549 whole entry): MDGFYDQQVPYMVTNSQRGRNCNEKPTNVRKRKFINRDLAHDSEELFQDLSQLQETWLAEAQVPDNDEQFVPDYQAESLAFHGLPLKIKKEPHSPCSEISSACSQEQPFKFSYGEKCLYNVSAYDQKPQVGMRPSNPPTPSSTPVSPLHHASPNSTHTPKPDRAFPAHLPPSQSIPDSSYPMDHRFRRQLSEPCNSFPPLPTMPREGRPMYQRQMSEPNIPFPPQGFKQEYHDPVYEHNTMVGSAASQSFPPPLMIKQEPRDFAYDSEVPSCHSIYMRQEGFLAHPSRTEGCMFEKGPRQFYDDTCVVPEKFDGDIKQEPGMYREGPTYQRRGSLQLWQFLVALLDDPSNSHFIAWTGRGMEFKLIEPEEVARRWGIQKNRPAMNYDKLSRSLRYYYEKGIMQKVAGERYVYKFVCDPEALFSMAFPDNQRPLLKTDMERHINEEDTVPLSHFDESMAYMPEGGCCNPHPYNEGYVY
Sequence of ELF4 (Q99607 whole entry): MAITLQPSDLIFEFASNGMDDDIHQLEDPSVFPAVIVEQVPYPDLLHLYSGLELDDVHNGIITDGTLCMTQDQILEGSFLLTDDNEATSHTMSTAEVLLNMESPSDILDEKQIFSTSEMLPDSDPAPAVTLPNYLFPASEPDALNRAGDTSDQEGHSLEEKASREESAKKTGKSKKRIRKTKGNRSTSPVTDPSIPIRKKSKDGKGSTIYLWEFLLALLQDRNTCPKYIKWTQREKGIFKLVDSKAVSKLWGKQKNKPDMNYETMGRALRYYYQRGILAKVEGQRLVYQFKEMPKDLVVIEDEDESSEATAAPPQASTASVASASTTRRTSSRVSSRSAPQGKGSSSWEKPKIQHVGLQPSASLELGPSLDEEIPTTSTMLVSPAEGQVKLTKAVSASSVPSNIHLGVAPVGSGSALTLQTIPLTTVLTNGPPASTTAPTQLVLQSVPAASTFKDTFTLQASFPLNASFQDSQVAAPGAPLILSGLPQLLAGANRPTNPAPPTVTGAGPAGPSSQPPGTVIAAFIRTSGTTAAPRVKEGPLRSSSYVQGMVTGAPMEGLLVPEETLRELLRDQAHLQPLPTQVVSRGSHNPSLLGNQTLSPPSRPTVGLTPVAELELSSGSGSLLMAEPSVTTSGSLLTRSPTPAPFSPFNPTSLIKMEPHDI
Sequence of ETV5 (P41161 whole entry): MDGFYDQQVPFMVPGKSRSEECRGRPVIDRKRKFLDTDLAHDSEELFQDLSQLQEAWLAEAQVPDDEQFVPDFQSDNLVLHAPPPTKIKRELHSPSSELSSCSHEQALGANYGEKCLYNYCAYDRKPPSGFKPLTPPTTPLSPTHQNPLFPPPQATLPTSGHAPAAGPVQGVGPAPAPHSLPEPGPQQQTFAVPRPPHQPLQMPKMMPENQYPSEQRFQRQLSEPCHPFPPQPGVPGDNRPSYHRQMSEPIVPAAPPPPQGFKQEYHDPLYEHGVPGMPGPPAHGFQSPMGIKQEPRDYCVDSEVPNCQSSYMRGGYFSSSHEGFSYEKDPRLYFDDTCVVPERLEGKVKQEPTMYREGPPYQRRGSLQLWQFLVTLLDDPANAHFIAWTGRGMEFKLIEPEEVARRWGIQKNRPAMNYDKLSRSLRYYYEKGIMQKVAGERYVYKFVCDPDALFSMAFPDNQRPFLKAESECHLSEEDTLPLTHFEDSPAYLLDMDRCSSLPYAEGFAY
Sequence of CRX (O43186 whole entry): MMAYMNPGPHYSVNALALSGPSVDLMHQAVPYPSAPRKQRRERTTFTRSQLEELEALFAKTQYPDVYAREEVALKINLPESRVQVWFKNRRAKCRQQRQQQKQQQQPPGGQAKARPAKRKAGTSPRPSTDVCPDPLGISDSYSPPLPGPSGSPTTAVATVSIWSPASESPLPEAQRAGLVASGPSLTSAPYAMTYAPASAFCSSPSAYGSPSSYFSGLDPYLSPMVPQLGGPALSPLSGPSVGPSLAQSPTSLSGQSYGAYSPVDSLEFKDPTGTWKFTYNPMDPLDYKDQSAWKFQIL
Sequence of HSF1 (Q00613 whole entry): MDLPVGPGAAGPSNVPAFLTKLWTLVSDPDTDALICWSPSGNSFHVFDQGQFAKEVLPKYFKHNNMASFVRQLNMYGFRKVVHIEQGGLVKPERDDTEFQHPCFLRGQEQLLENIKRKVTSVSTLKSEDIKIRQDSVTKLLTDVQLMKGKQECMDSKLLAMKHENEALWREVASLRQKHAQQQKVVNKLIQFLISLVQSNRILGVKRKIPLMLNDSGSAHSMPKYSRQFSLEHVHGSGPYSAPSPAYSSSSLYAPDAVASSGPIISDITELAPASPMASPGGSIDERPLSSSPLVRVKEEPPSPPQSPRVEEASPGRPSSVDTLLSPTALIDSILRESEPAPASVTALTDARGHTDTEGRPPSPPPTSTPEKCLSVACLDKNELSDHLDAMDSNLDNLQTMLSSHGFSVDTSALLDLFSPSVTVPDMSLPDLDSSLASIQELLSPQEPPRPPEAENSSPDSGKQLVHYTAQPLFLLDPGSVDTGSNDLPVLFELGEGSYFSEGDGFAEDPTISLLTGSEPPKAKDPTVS

## AACACT
FEV
  binding signal: 1.26 fold enrichment (6-mer frequency, TF over GST control)
ETV5
  binding signal: 1.28 fold enrichment (6-mer frequency, TF over GST control)
HSF1
  binding signal: 1.18 fold enrichment (6-mer frequency, TF over GST control)
SPIC
  binding signal: 1.52 fold enrichment (6-mer frequency, TF over GST control)
ELF4
  binding signal: 1.3 fold enrichment (6-mer frequency, TF over GST control)
ELK4
  binding signal: 1.29 fold enrichment (6-mer frequency, TF over GST control)
ETV2
  binding signal: 1.26 fold enrichment (6-mer frequency, TF over GST control)
ELF3
  binding signal: 1.23 fold enrichment (6-mer frequency, TF over GST control)
CRX
  binding signal: 1.14 fold enrichment (6-mer frequency, TF over GST control)
ETV1
  binding signal: 1.25 fold enrichment (6-mer frequency, TF over GST control)
ERF
  binding signal: 1.21 fold enrichment (6-mer frequency, TF over GST control)
ETV3L
  binding signal: 1.3 fold enrichment (6-mer frequency, TF over GST control)
ETS2
  binding signal: 1.37 fold enrichment (6-mer frequency, TF over GST control)
SPDEF
  binding signal: 1.22 fold enrichment (6-mer frequency, TF over GST control)
ETV7
  binding signal: 1.32 fold enrichment (6-mer frequency, TF over GST control)
ELF5
  binding signal: 1.34 fold enrichment (6-mer frequency, TF over GST control)
ETV3
  binding signal: 1.29 fold enrichment (6-mer frequency, TF over GST control)
ETV6
  binding signal: 1.4 fold enrichment (6-mer frequency, TF over GST control)
